Laboratory results reported in PubChem BioAssay (NCATS).
Results filed as inconclusive are left out. The source made the active and inactive calls. Calls follow the shape of the dose curve; as a rule, active = well fitted cell-killing curve with a large enough effect; inconclusive = small, poorly fitted or top-dose-only effect, or effect the other way; inactive = no such curve, though single readings can be large or run the other way.

assay: Quantitative High-Throughput drug screen in 47 multiple myeloma cell lines against the NCATS MIPE library collection: EJM_DSMZ cell viability assay (AID 1918926; also: nearly all actives have a fitted effect of over 30% in size); details: EJM myeloma cell viability, CellTiter-Glo ATP, 48 h; series mostly up to 45.8 µM; viability, % of control: at the top concentration
Description: PI: Beverly A. Mock Ph.D.
Laboratory of Cancer Biology and Genetics,
Center for Cancer Research, National Cancer Institute,
National Institute of Health, Bethesda, Maryland
Drug resistance and disease progression are common in multiple myeloma (MM) patients, underscoring the need for new therapeutic combinations. […] We hypothesized that effective combinations would reduce MYC expression and enhance p16 activity. […] These preclinical data identify potentially useful drug combinations for evaluation in drug-resistant MM and reveal potential mechanisms of combined drug sensitivity.
Described herein is the primary MIPE qHTS used to cherrypick compounds. Validated compounds were then further tested for potential synergistic activiy.
[1] Peat TJ, Gaikwad SM, Dubois W, Gyabaah-Kessie N, Zhang S, Gorjifard S, Phyo Z, Andres M, Hughitt VK, Simpson RM, Miller MA, Girvin AT, Taylor A, Williams D, D'Antonio N, Zhang Y, Rajagopalan A, Flietner E, Wilson K, Zhang X, Shinn P, Klumpp-Thomas C, McKnight C, Itkin Z, Chen L, Kazandijian D, Zhang J, Michalowski AM, Simmons JK, Keats J, Thomas CJ, Mock BA. Drug combinations identified by high-throughput screening promote cell cycle transition and upregulate Smad pathways in myeloma. Cancer Lett. 2023 Aug 1;568:216284. doi: 10.1016/j.canlet.2023.216284. Epub 2023 Jun 24. PMID: 37356470; PMCID: PMC10408729.
SEQUENCE No. (e.g., 1, 2, 3, etc.); […] (e.g., Cells, Incubation, Reagent, etc.); VALUE and DESCRIPTION.
1; Cells; 5 uL; white, solid bottom 1536-well Greiner assay plate.
2; Compounds; 23 nL; Kalypsis pin tool (Wako USA) equipped with a 1536-well pin head to transfer to the assay plates.
3; Incubation; 48 hours; 37C incubation.
4; Reagent;5uL; CellTiter Glo (Promega).
5; Detector; 425V; Luminescence; Viewlux PerkinElmer.
NOTES (numbers refer to Sequence numbers above)
1. The cell-based screening methods employed in this study were like those previously published. Briefly, the corresponding myeloma cell lines were screened in 1,536-well plates with 500 cells, 5-uL per well for inhibition of cell viability (assessed by measuring ATP levels with CellTiterGlo).
2. NCATS MIPE 4.0 library of approved and investigational drugs were added using the Kalypsis pin tool. Wells treated with DMSO only for 100% viability and media only wells for 0% viability were used as controls.
3. The assay plates were covered and incubated for 48 hours in a 37C, 5% CO2 incubator with controlled humidity.
4. After 48 hours, CellTilter-GloTM luminescent substrate mix (Promega) reagent was added to the assay plate and plates we incubated for 5 min at room temperature.
5. Signal was measured as median relative luminescence units on a ViewLux (PerkinElmer) multiplate reader.
[1] Heske CM, Davis MI, Baumgart JT, Wilson K, Gormally MV, Chen L, Zhang X, Ceribelli M, Duveau DY, Guha R, Ferrer M, Arnaldez FI, Ji J, Tran HL, Zhang Y, Mendoza A, Helman LJ, Thomas CJ. Matrix Screen Identifies Synergistic Combination of PARP Inhibitors and Nicotinamide Phosphoribosyltransferase (NAMPT) Inhibitors in Ewing Sarcoma. Clin Cancer Res. 2017 Dec 1;23(23):7301-7311. doi: 10.1158/1078-0432.CCR-17-1121. Epub 2017 Sep 12. PMID: 28899971; PMCID: PMC6636827.
Potency is read from the fitted curve at half-maximal effect.

Row | Compound | viability, % of control | Potency
1 | Clc1cccc(Cl)c1NC1=NCCN1 | 101% (inactive) | –
2 | CC(C)(C)OC(=O)CN(Cc1ccc(Cl)cc1)Cc1ccc([N+](=O)[O-])s1 | 87.2% (inactive) | –
3 | CC1(C)SCCN(S(=O)(=O)c2ccc(OCC#CCO)cc2)[C@@H]1C(=O)NO | 98.5% (inactive) | –
4 | CCn1cc(C(=O)O)c(=O)c2cc(F)c(N3CCNC(C)C3)c(F)c21 (stereo not given) | 111% (inactive) | –
5 | CC(C=CC1=C(C)CCCC1(C)C)=CC=CC(C)=CC(=O)O | – | 13.2 µM (active)
6 | Cc1oncc1C(=O)Nc1ccc(C(F)(F)F)cc1 | – | 20.9 µM (active)
7 | Cc1ccccc1C(C(=O)NC1CCCC1)N(C(=O)Cn1cnc2ccccc21)c1cccc(F)c1 (stereo not given) | 85.3% (inactive) | –
8 | CNC(=O)c1ccc(C)c(-n2c(C)cc(OCc3ccc(F)cc3F)c(Br)c2=O)c1 | – | 20.9 µM (active)
9 | Cc1cccc(-c2nn(C(=S)Nc3ccccc3)cc2-c2ccnc3ccccc23)n1 | – | 11.8 µM (active)
10 | CCC(C)n1ncn(-c2ccc(N3CCN(c4ccc(OC[C@H]5CO[C@](Cn6cncn6)(c6ccc(Cl)cc6Cl)O5)cc4)CC3)cc2)c1=O (stereo not given in full) | – | 2.96 µM (active)
11 | CCCCCCCc1ccc(CCc2cccc(O)c2C(=O)O)cc1 | 88.3% (inactive) | –
12 | O=C(Nc1nc2ccccc2n1CCN1CCOCC1)c1cccc([N+](=O)[O-])c1 | – | 4.18 µM (active)
13 | CCOc1cc(C=C2C(=O)N(c3ccccc3)N=C2C)cc(Cl)c1OCC(=O)OC | – | 18.7 µM (active)
14 | CCN(CC)CCCC(C)Nc1ccnc2cc(Cl)ccc12 (stereo not given) | 104% (inactive) | –
15 | Nc1ccc(S(=O)(=O)Nc2ccnn2-c2ccccc2)cc1 | 127% (inactive) | –
16 | COCCNCCCn1c(C(=O)CF)c(-c2ccc(C)cc2)c2c(N)ncnc21 | – | 4.18 µM (active)
17 | O=C(O)CCc1ccc(NCc2cccc(Oc3ccccc3)c2)cc1 | 124% (inactive) | –
18 | C[C@]12CC[C@H](O)CC1=CC[C@@H]1[C@H]2CC[C@]2(C)C(c3cccnc3)=CC[C@H]12 | 84.1% [at 23.2 µM] (inactive) | –
19 | Clc1ccc(Nc2nnc(Cc3ccncc3)c3ccccc23)cc1 | – | 18.7 µM (active)
20 | COc1ccc(COc2cc3oc(=O)c4cc(C(C)O)ccc4c3cc2OC)cc1 (stereo not given) | – | 16.6 µM (active)

Row | Compound | viability, % of control | Potency
21 | NC(=O)c1ccc(I)c([N+](=O)[O-])c1 | 92% (inactive) | –
22 | CS(=O)(=O)Oc1ccc2c(NC(N)=O)c(C(=O)c3ccc(Cl)cc3Cl)oc2c1 | 109% (inactive) | –
23 | Cc1ccc(-n2nc(C(C)(C)C)cc2NC(=O)Nc2ccc(OCCN3CCOCC3)c3ccccc23)cc1 | – | 18.7 µM (active)
24 | COc1ccc2c3n(c(=NC(=O)c4cccnc4)nc2c1OC)CCN3 | – | 7.43 µM (active)
25 | CN(C)c1ccc(Nc2nc(N)n(C(=O)c3c(F)cccc3F)n2)cc1 | – | 20.9 µM (active)
26 | Cc1ccc(N(CC2=NCCN2)c2cccc(O)c2)cc1 | 86.4% (inactive) | –
27 | COc1ccc(CCN2CCN(CCCc3ccccc3)CC2)cc1OC | 92.7% (inactive) | –
28 | COc1cc2nccc(Oc3ccc(NC(=O)NC4CC4)c(Cl)c3)c2cc1C(N)=O | – | 2.09 µM (active)
29 | CCCc1nn(C)c2c(=O)[nH]c(-c3cc(S(=O)(=O)N4CCN(C)CC4)ccc3OCC)nc12 | 77.9% (inactive) | –
30 | CCCC(CCC)C(=O)O | 111% (inactive) | –
31 | CNCc1ccc(-c2[nH]c3cc(F)cc4c3c2CCNC4=O)cc1 | 121% (inactive) | –
32 | CS(=O)(=O)c1cccc(CNc2nc(Nc3ccc4c(c3)CCC(=O)N4)ncc2C(F)(F)F)c1 | – | 23.5 µM (active)
33 | CC[C@H](Nc1ncnc2nc[nH]c12)c1nc2cccc(F)c2c(=O)n1-c1ccccc1 | – | 14.8 µM (active)
34 | COc1cc(Nc2ncc3c(n2)-c2ccc(Cl)cc2C(c2c(F)cccc2OC)=NC3)ccc1C(=O)O | 72.9% (inactive) | –
35 | Nc1nc2ccc(OC(F)(F)F)cc2s1 | 79% (inactive) | –
36 | CCC(=O)N[C@H]1CC[C@H](C(=O)N(C)c2ccc(-c3nc4ccccc4o3)cc2)C1 | – | 16.6 µM (active)
37 | O=NN(CCCl)C(=O)NCCCl | 103% (inactive) | –
38 | COc1cc(Oc2ccnc3cc(OC)c(OC)cc23)ccc1NC(=O)NC(C)c1nccs1 (stereo not given) | 102% (inactive) | –
39 | Nc1nccc(-c2ccc3noc(-c4ccc(Cl)cc4)c3c2)n1 | 82.7% (inactive) | –
40 | CCc1cc(Nc2nccc(-c3c(-c4ccc(OC)c(C(=O)Nc5c(F)cccc5F)c4)nc4ccccn34)n2)c(OC)cc1N1CCC(N2CCN(S(C)(=O)=O)CC2)CC1 | – | 10.5 µM (active)
